# Reference: PubChem BioAssay
# The source made the active and inactive calls. Rule as the data show it, unless noted: active = inhibition above about 80%; inactive = the rest.
# Key:
# [1] = LFS_MB_P medulloblastoma growth inhibition, cell-based, chromothripsis tumors, cisplatin or BGB combos (AID 1671449); conditions: LFS_MB_P medulloblastoma cells;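 also: cells exposed for 96 hours; 0% = vehicle DMSO and 100% = killing by high DMSO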
# [2] = HDN33 neuroblastoma growth inhibition, cell-based, chromothripsis tumors, cisplatin or BGB combos (AID 1671450); conditions: HDN33 neuroblastoma cells, stronger effect = higher value;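 also: cells exposed to compound for four days; 0% = vehicle DMSO and 100% = cell killing by high DMSO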
# [3] = ICB984 medulloblastoma cell growth inhibition, synergistic combos for chromothripsis tumors, cisplatin or BGB combos (AID 1671451; call rule not given here;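 also: cells exposed for 96 hours before readout; 0% = vehicle DMSO and 100% = killing by high DMSO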); conditions: ICB984 medulloblastoma cells, drug combinations, stronger effect = higher value
# [4] = LFS_MB_1R medulloblastoma cell growth inhibition, synergistic combos for chromothripsis tumors, cisplatin or BGB combos (AID 1671452); conditions: LFS_MB_1R medulloblastoma cells, stronger effect = higher value;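 also: cells exposed for 96 hours before readout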
# [5] = HTB85 osteosarcoma cell growth inhibition, synergistic combos for chromothripsis tumors, BGB or cisplatin IC20 combos (AID 1671453); conditions: HTB85 osteosarcoma cells, drug combinations, stronger effect = higher value;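 also: cells exposed for 96 hours before readout; 0% = vehicle DMSO and 100% = high DMSO killing control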
# [6] = CRL2098 osteosarcoma cell growth inhibition, synergistic combos for chromothripsis tumors, BGB or cisplatin IC20 combos (AID 1671454); conditions: CRL2098 osteosarcoma cells, drug combinations, stronger effect = higher value;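 also: cells exposed for 96 h before readout; 0% = vehicle DMSO and 100% = killing by high DMSO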
# [7] = HD-MB03 medulloblastoma cell growth inhibition, synergistic combos for chromothripsis tumors, BGB or cisplatin IC20 combos (AID 1671455; in the data active = inhibition above about 83%;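 also: 0% = vehicle DMSO and 100% = high DMSO as cytotoxic control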); conditions: HD-MB03 medulloblastoma cells, stronger effect = higher value
# [8] = UWB1.289 ovarian carcinoma cell growth inhibition, synergistic combos for chromothripsis tumors, BGB or cisplatin combos (AID 1671456); conditions: UWB1.289 ovarian carcinoma cells, stronger effect = higher value;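 also: cells exposed to compound for four days; 0% = vehicle DMSO and 100% = killing by high DMSO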
# [9] = LFS_MB_2R medulloblastoma cell growth inhibition, synergistic combos for chromothripsis tumors, cisplatin combos (AID 1671457); conditions: LFS_MB_2R medulloblastoma cells, stronger effect = higher value;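 also: cells exposed to compound for four days before readout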
# [10] = MDA-MB-436 breast carcinoma cell growth inhibition, synergistic combos for chromothripsis tumors, BGB or cisplatin combos (AID 1671458; call rule not given here;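 also: cells exposed for 96 hours; 0% = vehicle DMSO and 100% = killing by high DMSO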); conditions: MDA-MB-436 breast carcinoma growth inhibition, drug combinations, stronger effect = higher value
# [11] = UWB1.289_BRCA1 ovarian cancer growth, cell-based, BGB or cisplatin combinations (AID 1671459); conditions: UWB1.289 BRCA1 ovarian carcinoma, drug combinations, stronger effect = higher value
# [12] = human astrocyte viability loss, single and combined drugs, cytotoxicity control for chromothriptic childhood tumor combination screen, cell-based, BGB or cisplatin IC20 combos (AID 1671460); conditions: Human astrocytes, drug combinations, stronger effect = higher value;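 also: cells exposed to compounds for 96 hours before viability readout; 0% = vehicle and 100% = killing control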
# [13] = growth inhibition of BT084 medulloblastoma cells, cell-based, ICGC_MB145, cisplatin and BGB IC40 combos (AID 1671461); conditions: drug combinations, stronger effect = higher value;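 also: cells exposed to drugs for 96 hours; 0% = vehicle DMSO and 100% = high DMSO full killing control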
# [14] = growth inhibition of RCMB18 medulloblastoma cells, cell-based, cisplatin and BGB IC40 combos (AID 1671462); conditions: stronger effect = higher value;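 also: cells exposed to compound for four days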
# [15] = growth inhibition of CRL1545 osteosarcoma cells, cell-based, cisplatin and BGB IC20 combos (AID 1671464); conditions: stronger effect = higher value;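 also: cells exposed to compound for 96 hours before readout; 0% = vehicle DMSO and 100% = high DMSO killing control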
# [16] = at 0.5 µM, stronger effect = higher value
# [17] = measured here: combination with BGB IC20, at 0.005 µM
# [18] = measured here: combination with BGB IC40, at 0.005 µM
# [19] = measured here: combination with BGB IC40, at 0.05 µM
# [20] = measured here: combination with cisplatin, at 0.5 µM, stronger effect = higher value
# [21] = measured here: combination with cisplatin, at 5 µM, stronger effect = higher value
# [22] = measured here: with BGB IC20 combination, at 0.5 µM
# [23] = measured here: with cisplatin IC20 combination, at 0.5 µM
# [24] = measured here: 5 uM single agent, at 5 µM
# [25] = measured here: combination with cisplatin, at 0.5 µM
# [26] = measured here: combination with cisplatin, at 5 µM
# [27] = measured here: with BGB IC20, at 0.5 µM
# [28] = measured here: with BGB IC20, at 5 µM
# [29] = measured here: with cisplatin IC20, at 0.5 µM
# [30] = measured here: with cisplatin IC20, at 5 µM
# [31] = measured here: combination with BGB at IC20, at 0.5 µM
# [32] = measured here: combination with cisplatin at IC20, at 0.5 µM
# [33] = measured here: combo with BGB at IC20, at 0.5 µM
# [34] = measured here: combo with cisplatin at IC20, at 0.5 µM
# [35] = measured here: inhibition with BGB combination, at 0.05 µM
# [36] = measured here: inhibition with cisplatin combination, at 0.05 µM
# [37] = measured here: BGB combination, at 0.5 µM
# [38] = measured here: BGB combination, at 5 µM
# [39] = measured here: cisplatin combination, at 0.5 µM
# [40] = measured here: cisplatin combination, at 5 µM
# [41] = BGB combination, concentration series, at 5 µM
# [42] = cisplatin combination, concentration series, at 5 µM
# [43] = measured here: combo with BGB IC20, at 0.5 µM
# [44] = measured here: combo with cisplatin IC20, at 0.5 µM
# [45] = cisplatin combination, at 0.5 µM
# [46] = measured here: BGB IC40 combination 0.05 uM, at 0.05 µM
# [47] = measured here: BGB IC40 combination, at 0.05 µM
compound,measurement,setting,value
C=C1C(=O)O[C@@H]2C=C(C)CCC=C(C)CC[C@@H]12,inhibition,[1]; [16],-19.3% (inactive)
same,inhibition,[1]; [17],-3.36%
same,inhibition,[1]; [18],-13.6%
same,inhibition,[1]; [19],7.16%
same,inhibition,[1]; [20],-51.8%
same,inhibition,[1]; [21],114%
same,inhibition,"[2]; BGB combo, at 5 µM",5.76%
same,inhibition,[2]; at 0.5 µM,-17.6% (inactive)
same,inhibition,"[2]; cisplatin combo, at 5 µM",29.9%
same,inhibition,[2]; [22],-23.4%
same,inhibition,[2]; [23],-29.2%
same,inhibition,"[2]; single agent, at 5 µM",38.5%
same,inhibition,"[3]; BGB IC20 combo, at 0.005 µM",4.25%
same,inhibition,"[3]; BGB IC40 combo, at 0.005 µM",-33%
same,inhibition,"[3]; BGB IC40 combo, at 0.05 µM",53.7%
same,inhibition,[3]; at 0.5 µM,-17.1% (inactive)
same,inhibition,"[3]; cisplatin combo, at 0.05 µM",51.9%
same,inhibition,"[3]; cisplatin combo, at 0.5 µM",-18%
same,inhibition,"[3]; cisplatin combo, at 5 µM",-19.3%
same,inhibition,[3]; [24],-11.6%
same,inhibition,[4]; at 0.5 µM,-31.9% (inactive)
same,inhibition,[4]; [19],-18.3%
same,inhibition,[4]; [25],-29.4%
same,inhibition,[4]; [26],98.6%
same,inhibition,[5]; at 0.5 µM,-6.12% (inactive)
same,inhibition,[5]; [27],-12.5%
same,inhibition,[5]; [28],51.6%
same,inhibition,[5]; [29],-4.05%
same,inhibition,[5]; [30],62.5%
same,inhibition,"[5]; single agent, at 5 µM",66.5%
same,inhibition,[6]; at 0.5 µM,-64.3% (inactive)
same,inhibition,[6]; [31],-14.4%
same,inhibition,[6]; [32],-90.7%
same,inhibition,[7]; at 0.5 µM,-8.56% (inactive)
same,inhibition,[7]; [33],5.57%
same,inhibition,[7]; [34],-16.5%
same,inhibition,[8]; at 0.5 µM,-5.91% (inactive)
same,inhibition,[8]; [35],-14.1%
same,inhibition,[8]; [36],-20.4%
same,inhibition,[9]; at 0.5 µM,-23.7% (inactive)
same,inhibition,[9]; [25],-29.5%
same,inhibition,[9]; [26],43.1%
same,inhibition,[10]; at 0.5 µM,-0.98% (inactive)
same,inhibition,[10]; [37],1.65%
same,inhibition,[10]; [38],39.9%
same,inhibition,[10]; [39],-3.72%
same,inhibition,[10]; [40],56.7%
same,inhibition,[11]; [41],44.1%
same,inhibition,[11]; at 0.5 µM,-3.8% (inactive)
same,inhibition,[11]; [42],48.6%
same,inhibition,[12]; at 0.5 µM,3.62% (inactive)
same,inhibition,[12]; [43],4.43%
same,inhibition,[12]; [44],0.413%
same,inhibition,[13]; at 0.5 µM,-5.97% (inactive)
same,inhibition,[13]; [45],-9.26%
same,inhibition,"[13]; cisplatin combination, at 5 µM",48.9%
same,inhibition,[13]; [46],-2.12%
same,inhibition,"[13]; single agent, at 5 µM",20.7%
same,inhibition,[14]; at 0.5 µM,9.79% (inactive)
same,inhibition,"[14]; cisplatin combo, at 5 µM",75.6%
same,inhibition,[14]; [47],6.86%
same,inhibition,[14]; [25],15.7%
same,inhibition,"[14]; single agent, at 5 µM",33.4%
same,inhibition,[15]; at 0.5 µM,8.87% (inactive)
same,inhibition,[15]; [22],-16.3%
same,inhibition,[15]; [23],21.4%
same,inhibition,"[15]; single agent, at 0.05 µM",18.3%
same,inhibition,"[15]; single agent, at 5 µM",72.3%
O=C(CCSc1nc2ccccc2c(=O)[nH]1)NC1CCC(c2nnc(-c3ccccc3)o2)CC1 (stereo unspecified),inhibition,[1]; [16],-18.8% (inactive)
same,inhibition,[1]; [17],-14.4%
same,inhibition,[1]; [18],-25.3%
same,inhibition,[1]; [19],-55.5%
same,inhibition,[1]; [20],-16.2%
same,inhibition,[1]; [21],-49.7%
same,inhibition,"[2]; BGB combo, at 5 µM",11.8%
same,inhibition,[2]; at 0.5 µM,16.1% (inactive)
same,inhibition,"[2]; cisplatin combo, at 5 µM",29.6%
same,inhibition,[2]; [22],8.27%
same,inhibition,[2]; [23],21.3%
same,inhibition,"[2]; single agent, at 5 µM",32.4%
same,inhibition,"[3]; BGB IC20 combo, at 0.005 µM",-2.22%
same,inhibition,"[3]; BGB IC40 combo, at 0.005 µM",-49.4%
same,inhibition,"[3]; BGB IC40 combo, at 0.05 µM",-27.2%
same,inhibition,[3]; at 0.5 µM,-25.5% (inactive)
same,inhibition,"[3]; cisplatin combo, at 0.05 µM",-31.8%
same,inhibition,"[3]; cisplatin combo, at 0.5 µM",-22.3%
same,inhibition,"[3]; cisplatin combo, at 5 µM",-10.9%
same,inhibition,[3]; [24],-18.3%
same,inhibition,[4]; at 0.5 µM,-14.6% (inactive)
same,inhibition,[4]; [19],6.03%
same,inhibition,[4]; [25],-5.82%
same,inhibition,[4]; [26],-21.2%
same,inhibition,[5]; at 0.5 µM,2.93% (inactive)
same,inhibition,[5]; [27],-9.32%
same,inhibition,[5]; [28],-14.4%
same,inhibition,[5]; [29],5.46%
same,inhibition,[5]; [30],-13.6%
same,inhibition,"[5]; single agent, at 5 µM",0.754%
same,inhibition,[6]; at 0.5 µM,-30.9% (inactive)
same,inhibition,[6]; [31],-25.3%
same,inhibition,[6]; [32],-55.1%
same,inhibition,[7]; at 0.5 µM,5.94% (inactive)
same,inhibition,[7]; [33],-6.25%
same,inhibition,[7]; [34],23%
same,inhibition,[8]; at 0.5 µM,10.2% (inactive)
same,inhibition,[8]; [35],-3.32%
same,inhibition,[8]; [36],13%
same,inhibition,[9]; at 0.5 µM,-3.45% (inactive)
same,inhibition,[9]; [25],-13.5%
same,inhibition,[9]; [26],-4.17%
same,inhibition,[10]; at 0.5 µM,4.84% (inactive)
same,inhibition,[10]; [37],-2.01%
same,inhibition,[10]; [38],-13.2%
same,inhibition,[10]; [39],5.45%
same,inhibition,[10]; [40],-2.11%
same,inhibition,[11]; [41],9.22%
same,inhibition,[11]; at 0.5 µM,8.17% (inactive)
same,inhibition,[11]; [42],-16.8%
same,inhibition,[12]; at 0.5 µM,41.8% (inactive)
same,inhibition,[12]; [43],31.3%
same,inhibition,[12]; [44],43.3%
same,inhibition,[13]; at 0.5 µM,-6.61% (inactive)
same,inhibition,[13]; [45],-27.5%
same,inhibition,"[13]; cisplatin combination, at 5 µM",2.51%
same,inhibition,[13]; [46],-56.9%
same,inhibition,"[13]; single agent, at 5 µM",-15.2%
same,inhibition,[14]; at 0.5 µM,-4.49% (inactive)
same,inhibition,"[14]; cisplatin combo, at 5 µM",16.1%
same,inhibition,[14]; [47],-6.16%
same,inhibition,[14]; [25],22.5%
same,inhibition,"[14]; single agent, at 5 µM",-14.1%
same,inhibition,[15]; at 0.5 µM,-21.1% (inactive)
same,inhibition,[15]; [22],-27%
same,inhibition,[15]; [23],-20%
same,inhibition,"[15]; single agent, at 0.05 µM",24.5%
same,inhibition,"[15]; single agent, at 5 µM",-45%
